{"source": "PubChem BioAssay (Tox21)", "key": {"[1]": {"experiment": "cAMP Responsive Elements (CRE) small molecule antagonists, cell-based qHTS assay: qHTS cell viability counter screen (AID 2060913); note: nearly all actives have a fitted effect of over 40% in size", "in_short": "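CRE-bla HEK293T cells (2,000/well, 18 h) given compound plus NKH477 0.25 uM final for 3 h at 37C; viability counter-screen by CellTiter-Glo luminescence in same wells after 30 min.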"}, "[2]": {"experiment": "cAMP Responsive Elements (CRE) small molecule agonists, cell-based qHTS assay: qHTS cell viability counter screen (AID 2060914); note: nearly all actives have a fitted effect of over 50% in size", "in_short": "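Cytotoxicity was measured as ATP luminescence (CellTiter-Glo, 30 min at room temperature) in the same wells as the CRE-bla FRET read-out. HEK293T CRE-bla cells had 3 h compound exposure at 37C/5% CO2.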"}}, "note": "Results filed as inconclusive are left out. Where a call stands in place of a potency, no number is given. Values without a mark were called inactive. Activity calls are given as the source filed them. Calls come from the whole dose curve; as a rule, active = well fitted cell-killing curve with a large enough effect in the repeat runs; inconclusive = weak or mixed curves, or effect the other way; inactive = flat fitted curve, though single readings scatter. Potency is the fitted concentration of half-maximal effect."}
{"smiles": "CC[N+]1(CCOC(=O)C(O)(c2ccccc2)c2ccccc2)CCCCC1", "values": [{"measurement": "Potency", "setting": "[1]", "result": "inactive"}, {"measurement": "Potency", "setting": "[2]", "result": "inactive"}]}
{"smiles": "Clc1cc2c(cc1Cl)Oc1cc(Cl)c(Cl)cc1O2", "values": [{"measurement": "viability change, negative = cytotoxic", "setting": "[1]", "result": "7.14% [at 0.349 µM]"}, {"measurement": "activity change, negative = cytotoxicity", "setting": "[2]", "result": "1.6% [at 0.349 µM]"}]}
{"smiles": "O=C1CCCN1", "values": [{"measurement": "Potency", "setting": "[1]", "result": "inactive"}, {"measurement": "Potency", "setting": "[2]", "result": "inactive"}]}
{"smiles": "Fc1ccc(C2(Cn3cncn3)OC2c2ccccc2Cl)cc1", "note": "(configuration not stated)", "values": [{"measurement": "Potency", "setting": "[1]", "result": "inactive"}, {"measurement": "Potency", "setting": "[2]", "result": "inactive"}]}
{"smiles": "Cc1ccn2nc(S(=O)(=O)Nc3c(F)cccc3F)nc2n1", "values": [{"measurement": "Potency", "setting": "[1]", "result": "inactive"}, {"measurement": "Potency", "setting": "[2]", "result": "inactive"}]}
{"smiles": "COc1ccc(C(CN(C)C)C2(O)CCCCC2)cc1", "note": "(configuration not stated)", "values": [{"measurement": "Potency", "setting": "[1]", "result": "inactive"}, {"measurement": "Potency", "setting": "[2]", "result": "inactive"}]}
{"smiles": "CN(C1CCCCC1)C1CCCCC1", "values": [{"measurement": "Potency", "setting": "[1]", "result": "inactive"}, {"measurement": "Potency", "setting": "[2]", "result": "inactive"}]}
{"smiles": "CCCC(C)(COC(N)=O)COC(=O)NC(C)C", "note": "(configuration not stated)", "values": [{"measurement": "Potency", "setting": "[1]", "result": "inactive"}, {"measurement": "Potency", "setting": "[2]", "result": "inactive"}]}
{"smiles": "CC(C)N(C(=O)SCC(Cl)=C(Cl)Cl)C(C)C", "values": [{"measurement": "Potency", "setting": "[1]", "result": "inactive"}, {"measurement": "Potency", "setting": "[2]", "result": "inactive"}]}
{"smiles": "O=[N+]([O-])c1cccc(O)c1", "values": [{"measurement": "Potency", "setting": "[1]", "result": "inactive"}, {"measurement": "Potency", "setting": "[2]", "result": "inactive"}]}
{"smiles": "C(CCOCC1CO1)COCC1CO1", "note": "(configuration not stated)", "values": [{"measurement": "Potency", "setting": "[1]", "result": "inactive"}, {"measurement": "Potency", "setting": "[2]", "result": "inactive"}]}
{"smiles": "CC(=O)C1CCOC1=O", "note": "(configuration not stated)", "values": [{"measurement": "Potency", "setting": "[1]", "result": "inactive"}, {"measurement": "Potency", "setting": "[2]", "result": "inactive"}]}
{"smiles": "COP(N)(=S)OC", "values": [{"measurement": "Potency", "setting": "[1]", "result": "inactive"}, {"measurement": "Potency", "setting": "[2]", "result": "inactive"}]}
{"smiles": "O=C(O)COc1ccc(Cl)cc1", "values": [{"measurement": "Potency", "setting": "[1]", "result": "inactive"}, {"measurement": "Potency", "setting": "[2]", "result": "inactive"}]}
{"smiles": "O=C(O)C(F)(F)C(F)(F)C(F)(F)C(F)(F)C(F)(F)F", "values": [{"measurement": "Potency", "setting": "[1]", "result": "inactive"}, {"measurement": "Potency", "setting": "[2]", "result": "inactive"}]}
{"smiles": "CN(C)c1ccc(N)cc1", "values": [{"measurement": "Potency", "setting": "[1]", "result": "inactive"}, {"measurement": "Potency", "setting": "[2]", "result": "inactive"}]}
{"smiles": "CCNc1nc(NC(C)C(C)C)nc(SC)n1", "note": "(configuration not stated)", "values": [{"measurement": "Potency", "setting": "[1]", "result": "inactive"}, {"measurement": "Potency", "setting": "[2]", "result": "inactive"}]}
{"smiles": "O=C1c2ccccc2C(=O)N1SC(Cl)(Cl)Cl", "values": [{"measurement": "Potency", "setting": "[1]", "result": "inactive"}, {"measurement": "Potency", "setting": "[2]", "result": "inactive"}]}
{"smiles": "CN1C[C@H](C(=O)N[C@]2(C)O[C@@]3(O)[C@@H]4CCCN4C(=O)[C@H](Cc4ccccc4)N3C2=O)C=C2c3cccc4[nH]cc(c34)C[C@H]21", "values": [{"measurement": "Potency", "setting": "[1]", "result": "inactive"}, {"measurement": "Potency", "setting": "[2]", "result": "inactive"}]}
{"smiles": "CCCCNC(=O)OCC#CI", "values": [{"measurement": "Potency", "setting": "[1]", "result": "inactive"}, {"measurement": "Potency", "setting": "[2]", "result": "inactive"}]}
{"smiles": "CCCCN(N=O)C(=N)N[N+](=O)[O-]", "values": [{"measurement": "Potency", "setting": "[1]", "result": "inactive"}, {"measurement": "Potency", "setting": "[2]", "result": "inactive"}]}
{"smiles": "CSc1nc(NC(C)C)nc(NC(C)C)n1", "values": [{"measurement": "Potency", "setting": "[1]", "result": "inactive"}, {"measurement": "Potency", "setting": "[2]", "result": "inactive"}]}
{"smiles": "Cc1ccc(N=CN(C)C=Nc2ccc(C)cc2C)c(C)c1", "values": [{"measurement": "Potency", "setting": "[1]", "result": "inactive"}, {"measurement": "Potency", "setting": "[2]", "result": "inactive"}]}
{"smiles": "O=[N+]([O-])c1ccc(Cl)c(Cl)c1", "values": [{"measurement": "Potency", "setting": "[1]", "result": "inactive"}, {"measurement": "Potency", "setting": "[2]", "result": "inactive"}]}
{"smiles": "CCC(=O)c1ccccc1", "values": [{"measurement": "Potency", "setting": "[1]", "result": "inactive"}, {"measurement": "Potency", "setting": "[2]", "result": "inactive"}]}
{"smiles": "CCN(CC)CCN1C(=O)CN=C(c2ccccc2F)c2cc(Cl)ccc21", "values": [{"measurement": "Potency", "setting": "[1]", "result": "inactive"}, {"measurement": "Potency", "setting": "[2]", "result": "inactive"}]}
{"smiles": "c1nc[nH]n1", "values": [{"measurement": "Potency", "setting": "[1]", "result": "inactive"}, {"measurement": "Potency", "setting": "[2]", "result": "inactive"}]}
{"smiles": "CCC(=O)Nc1ccc(Cl)c(Cl)c1", "values": [{"measurement": "Potency", "setting": "[1]", "result": "inactive"}, {"measurement": "Potency", "setting": "[2]", "result": "inactive"}]}
{"smiles": "O=Cc1ccc2c(c1)OCO2", "values": [{"measurement": "Potency", "setting": "[1]", "result": "inactive"}, {"measurement": "Potency", "setting": "[2]", "result": "inactive"}]}
{"smiles": "CCCCn1cc[n+](C)c1.[Cl][Fe-]([Cl])([Cl])[Cl]", "values": [{"measurement": "Potency", "setting": "[1]", "result": "inactive"}, {"measurement": "Potency", "setting": "[2]", "result": "inactive"}]}
{"smiles": "CCC[CH2][Sn]([CH2]CCC)([CH2]CCC)[O][Sn]([CH2]CCC)([CH2]CCC)[CH2]CCC", "values": [{"measurement": "Potency", "setting": "[1]", "result": "1500 nM (active)"}, {"measurement": "Potency", "setting": "[2]", "result": "1340 nM (active)"}]}
{"smiles": "c1ccc(-c2ccccc2)cc1", "values": [{"measurement": "Potency", "setting": "[1]", "result": "inactive"}, {"measurement": "Potency", "setting": "[2]", "result": "inactive"}]}
{"smiles": "CCc1ccccc1N", "values": [{"measurement": "Potency", "setting": "[1]", "result": "inactive"}, {"measurement": "Potency", "setting": "[2]", "result": "inactive"}]}
{"smiles": "CCCCCCCCCCOC(=O)c1ccccc1C(=O)OCCCCCCCCCC", "values": [{"measurement": "Potency", "setting": "[1]", "result": "inactive"}, {"measurement": "Potency", "setting": "[2]", "result": "inactive"}]}
{"smiles": "ClCC(Cl)Cl", "values": [{"measurement": "Potency", "setting": "[1]", "result": "inactive"}, {"measurement": "Potency", "setting": "[2]", "result": "inactive"}]}
{"smiles": "CCC1(c2ccccc2)C(=O)NC(=O)NC1=O", "values": [{"measurement": "Potency", "setting": "[1]", "result": "inactive"}, {"measurement": "Potency", "setting": "[2]", "result": "inactive"}]}
{"smiles": "C[C@H]1CC[C@@H]2[C@@H](C)[C@H]3[C@H](C[C@H]4[C@@H]5CC=C6CC(O[C@@H]7O[C@H](CO)[C@H](O)[C@H](O[C@@H]8O[C@H](CO)[C@@H](O)[C@H](O)[C@H]8O)[C@H]7O[C@H]7O[C@@H](C)[C@H](O)[C@@H](O)[C@H]7O)CC[C@]6(C)[C@H]5CC[C@]34C)N2C1", "note": "(some centres not stated)", "values": [{"measurement": "Potency", "setting": "[1]", "result": "inactive"}, {"measurement": "Potency", "setting": "[2]", "result": "inactive"}]}
{"smiles": "COC(=O)C1(O)c2ccccc2-c2ccccc21", "values": [{"measurement": "Potency", "setting": "[1]", "result": "inactive"}, {"measurement": "Potency", "setting": "[2]", "result": "inactive"}]}
{"smiles": "CNC(=O)O/N=C/C(C)(C)S(C)=O", "note": "(configuration not stated)", "values": [{"measurement": "Potency", "setting": "[1]", "result": "inactive"}, {"measurement": "Potency", "setting": "[2]", "result": "inactive"}]}
{"smiles": "Cl/C=C/CCl", "values": [{"measurement": "Potency", "setting": "[1]", "result": "inactive"}, {"measurement": "Potency", "setting": "[2]", "result": "inactive"}]}
{"smiles": "CN(C)C(=S)S", "values": [{"measurement": "Potency", "setting": "[1]", "result": "inactive"}, {"measurement": "Potency", "setting": "[2]", "result": "inactive"}]}
{"smiles": "O=C(NC(=O)c1c(F)cccc1F)Nc1cc(Cl)c(F)c(Cl)c1F", "values": [{"measurement": "Potency", "setting": "[1]", "result": "inactive"}, {"measurement": "Potency", "setting": "[2]", "result": "inactive"}]}
{"smiles": "CCCN1CCC[C@@H]2Cc3nc(N)ncc3C[C@H]21", "values": [{"measurement": "Potency", "setting": "[1]", "result": "inactive"}, {"measurement": "Potency", "setting": "[2]", "result": "inactive"}]}
{"smiles": "CCC(C)c1ccc(O)cc1", "note": "(configuration not stated)", "values": [{"measurement": "Potency", "setting": "[1]", "result": "inactive"}, {"measurement": "Potency", "setting": "[2]", "result": "inactive"}]}
{"smiles": "CCCCCCCCCCCCN=C(N)N", "values": [{"measurement": "viability change, negative = cytotoxic", "setting": "[1]", "result": "-6.77% [at 3.27 µM]"}, {"measurement": "activity change, negative = cytotoxicity", "setting": "[2]", "result": "-15.8% [at 3.27 µM]"}]}
{"smiles": "Clc1ccc(C(Cl)(Cl)Cl)cc1", "values": [{"measurement": "Potency", "setting": "[1]", "result": "inactive"}, {"measurement": "Potency", "setting": "[2]", "result": "inactive"}]}
{"smiles": "CC(=O)Nc1cc([As](=O)(O)O)ccc1O", "values": [{"measurement": "Potency", "setting": "[1]", "result": "inactive"}, {"measurement": "Potency", "setting": "[2]", "result": "inactive"}]}
{"smiles": "CCn1cc[n+](C)c1C", "values": [{"measurement": "Potency", "setting": "[1]", "result": "inactive"}, {"measurement": "Potency", "setting": "[2]", "result": "inactive"}]}
{"smiles": "COP(=O)(OC)SCn1c(=O)oc2cc(Cl)cnc21", "values": [{"measurement": "Potency", "setting": "[1]", "result": "inactive"}, {"measurement": "Potency", "setting": "[2]", "result": "inactive"}]}
{"smiles": "O=C(N[C@H]1CN2CCC1CC2)c1ccc2c(c1)OCCO2", "values": [{"measurement": "Potency", "setting": "[1]", "result": "inactive"}, {"measurement": "Potency", "setting": "[2]", "result": "inactive"}]}
{"smiles": "O=C(Cl)C(Cl)(Cl)Cl", "values": [{"measurement": "Potency", "setting": "[1]", "result": "inactive"}, {"measurement": "Potency", "setting": "[2]", "result": "inactive"}]}
